The results in this text go back to publication PMC7862700, “An all-to-all approach to the identification of sequence-specific readers for epigenetic DNA modifications on cytosine”.

Holding throughout (assay): DAPPL (digital affinity profiling via proximity ligation, sequencing); 10 mM Tris-HCl pH 7.5, 50 mM NaCl, 1 mM DTT, 4% glycerol, room temperature, 30 min; GST-TFs on glutathione beads, 16-mer random dsDNA library, 0.1% formaldehyde crosslink after washing; high values mean tight binding
For one assay, the target named is T1, FEV (Homo sapiens, UniProt Q99581 1-238).
T1 sequence: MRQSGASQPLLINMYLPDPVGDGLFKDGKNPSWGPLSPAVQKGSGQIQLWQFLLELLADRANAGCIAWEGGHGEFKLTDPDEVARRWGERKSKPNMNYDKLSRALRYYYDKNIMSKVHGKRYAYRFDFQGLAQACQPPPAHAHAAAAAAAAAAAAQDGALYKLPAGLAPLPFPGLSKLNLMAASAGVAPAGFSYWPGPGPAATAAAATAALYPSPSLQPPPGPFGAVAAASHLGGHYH
As to conditions: protein: recombinant; tags: N-terminal GST; dsDNA, one strand shown. Summed up:
(§1)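 Binding signal is given per hexamer as its read frequency for a factor divided by its frequency in the tag-only sample. GST-fused human transcription factors were expressed in yeast, captured on glutathione beads, barcoded with DNA and pooled with that sample, then incubated with 200 nmole of a 16-mer random double-stranded DNA library in Tris/NaCl/DTT/glycerol buffer for 30 min at room temperature. The pools were then washed, crosslinked, proximity-ligated, amplified by PCR and sequenced on an Illumina NextSeq500.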

The next assay addresses ETV5 (Homo sapiens, UniProt P41161 1-510). As to conditions: protein: recombinant; tags: N-terminal GST; dsDNA, one strand shown. Summed up: as §1
The target of the next assay is HSF1 (Homo sapiens, UniProt Q00613 1-529). As to conditions: protein: recombinant; tags: N-terminal GST; chain copies: 3; dsDNA, one strand shown. Summed up:
as §1

The target of the next assay is T2, SPIC (Homo sapiens, UniProt Q8N5J4 1-248).
T2 sequence: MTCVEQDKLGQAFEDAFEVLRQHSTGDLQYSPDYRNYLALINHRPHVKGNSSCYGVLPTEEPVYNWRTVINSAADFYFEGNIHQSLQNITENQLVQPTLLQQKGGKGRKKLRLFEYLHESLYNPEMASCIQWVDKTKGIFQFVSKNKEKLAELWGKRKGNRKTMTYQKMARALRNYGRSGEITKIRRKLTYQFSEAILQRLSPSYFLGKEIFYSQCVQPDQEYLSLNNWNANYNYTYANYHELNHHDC
As to conditions: protein: recombinant; tags: N-terminal GST; dsDNA, one strand shown. Summed up:
as §1

The next assay deals with ELF4 (Homo sapiens, UniProt Q99607 1-663). As to conditions: protein: recombinant; tags: N-terminal GST; dsDNA, one strand shown. In short, it runs like this: as §1
Sequence of ELF4 (Q99607 whole entry): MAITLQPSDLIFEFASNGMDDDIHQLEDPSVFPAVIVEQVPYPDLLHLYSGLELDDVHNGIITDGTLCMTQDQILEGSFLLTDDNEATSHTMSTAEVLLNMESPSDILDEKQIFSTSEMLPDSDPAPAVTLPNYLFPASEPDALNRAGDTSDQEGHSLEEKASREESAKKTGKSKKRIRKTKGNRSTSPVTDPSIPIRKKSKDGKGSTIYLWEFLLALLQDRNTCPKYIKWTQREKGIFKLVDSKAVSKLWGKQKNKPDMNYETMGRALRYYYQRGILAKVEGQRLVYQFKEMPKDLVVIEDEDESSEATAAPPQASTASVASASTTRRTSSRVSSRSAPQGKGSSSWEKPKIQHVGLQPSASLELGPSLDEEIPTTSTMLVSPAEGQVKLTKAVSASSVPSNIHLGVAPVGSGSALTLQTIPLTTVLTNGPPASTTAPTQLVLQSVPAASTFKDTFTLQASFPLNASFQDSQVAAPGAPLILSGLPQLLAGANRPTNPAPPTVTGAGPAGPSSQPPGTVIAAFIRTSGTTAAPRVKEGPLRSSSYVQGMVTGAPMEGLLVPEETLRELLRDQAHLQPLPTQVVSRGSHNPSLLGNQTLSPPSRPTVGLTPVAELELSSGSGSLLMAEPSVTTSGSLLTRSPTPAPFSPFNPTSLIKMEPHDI
The target in another assay is T3, ELK4 (Homo sapiens, UniProt P28324-2 1-405).
T3 sequence: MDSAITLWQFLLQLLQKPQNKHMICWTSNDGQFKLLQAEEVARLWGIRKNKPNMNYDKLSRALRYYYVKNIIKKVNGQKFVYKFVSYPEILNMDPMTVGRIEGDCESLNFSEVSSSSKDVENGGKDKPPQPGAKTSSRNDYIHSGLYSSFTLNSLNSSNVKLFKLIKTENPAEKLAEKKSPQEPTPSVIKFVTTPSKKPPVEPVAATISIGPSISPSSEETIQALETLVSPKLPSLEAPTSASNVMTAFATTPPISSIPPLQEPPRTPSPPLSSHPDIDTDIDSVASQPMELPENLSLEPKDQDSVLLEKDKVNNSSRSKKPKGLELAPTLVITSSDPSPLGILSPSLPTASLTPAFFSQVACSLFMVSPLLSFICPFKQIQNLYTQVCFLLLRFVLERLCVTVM
The settings on record: protein: recombinant; tags: N-terminal GST; dsDNA, one strand shown. In short, it runs like this: as §1

The next assay addresses T4, ETV2 (Homo sapiens, UniProt O00321 1-342).
T4 sequence: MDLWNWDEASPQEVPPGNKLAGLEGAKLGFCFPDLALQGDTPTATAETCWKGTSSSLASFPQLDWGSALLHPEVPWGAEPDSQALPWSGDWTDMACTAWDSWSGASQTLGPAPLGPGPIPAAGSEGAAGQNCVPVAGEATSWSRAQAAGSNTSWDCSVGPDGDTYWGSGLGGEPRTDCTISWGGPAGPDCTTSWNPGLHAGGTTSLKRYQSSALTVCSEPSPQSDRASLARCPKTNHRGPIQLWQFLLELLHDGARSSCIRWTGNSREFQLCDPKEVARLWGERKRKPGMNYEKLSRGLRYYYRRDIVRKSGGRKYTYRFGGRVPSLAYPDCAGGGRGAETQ
The settings on record: protein: recombinant; tags: N-terminal GST; dsDNA, one strand shown. Summed up: as §1

A further assay concerns the target T5, ELF3 (Homo sapiens, UniProt P78545 1-371).
T5 sequence: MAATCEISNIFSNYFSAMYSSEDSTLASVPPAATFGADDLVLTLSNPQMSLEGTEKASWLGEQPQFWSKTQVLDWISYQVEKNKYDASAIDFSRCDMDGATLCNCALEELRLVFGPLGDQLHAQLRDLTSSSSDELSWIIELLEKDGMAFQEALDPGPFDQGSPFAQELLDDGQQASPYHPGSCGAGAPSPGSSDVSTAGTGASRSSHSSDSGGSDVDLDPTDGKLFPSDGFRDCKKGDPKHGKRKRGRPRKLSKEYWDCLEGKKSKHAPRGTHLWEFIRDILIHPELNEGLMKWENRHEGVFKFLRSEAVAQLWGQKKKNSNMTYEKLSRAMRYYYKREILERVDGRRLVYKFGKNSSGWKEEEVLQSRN
As to conditions: protein: recombinant; tags: N-terminal GST; dsDNA, one strand shown. In short, it runs like this:
as §1

The next assay concerns the target CRX (Homo sapiens, UniProt O43186 1-299). The settings on record: protein: recombinant; tags: N-terminal GST; dsDNA, one strand shown. In short, it runs like this: as §1
For the next assay, the target named is ETV1 (Homo sapiens, UniProt P50549 1-477). The settings on record: protein: recombinant; tags: N-terminal GST; dsDNA, one strand shown. Summed up:
as §1

The target of another assay is T6, ERF (Homo sapiens, UniProt P50548 1-548).
T6 sequence: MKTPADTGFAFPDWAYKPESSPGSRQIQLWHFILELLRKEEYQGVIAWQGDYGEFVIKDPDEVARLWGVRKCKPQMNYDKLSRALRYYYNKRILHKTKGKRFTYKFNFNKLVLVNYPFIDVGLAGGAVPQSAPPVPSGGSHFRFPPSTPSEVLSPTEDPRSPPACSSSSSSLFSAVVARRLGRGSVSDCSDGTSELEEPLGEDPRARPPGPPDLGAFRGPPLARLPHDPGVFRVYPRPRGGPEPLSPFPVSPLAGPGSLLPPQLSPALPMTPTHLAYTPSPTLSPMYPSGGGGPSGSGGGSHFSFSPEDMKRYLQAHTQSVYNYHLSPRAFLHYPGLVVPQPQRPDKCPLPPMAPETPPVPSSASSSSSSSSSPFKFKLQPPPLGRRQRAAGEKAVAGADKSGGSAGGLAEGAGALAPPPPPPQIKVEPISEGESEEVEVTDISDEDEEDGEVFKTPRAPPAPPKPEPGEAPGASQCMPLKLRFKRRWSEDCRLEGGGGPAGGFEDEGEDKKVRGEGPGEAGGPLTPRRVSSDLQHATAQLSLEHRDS
As to conditions: protein: recombinant; tags: N-terminal GST; dsDNA, one strand shown. In short, it runs like this:
as §1

The next assay deals with T7, ETV3L (Homo sapiens, UniProt Q6ZN32 1-361).
T7 sequence: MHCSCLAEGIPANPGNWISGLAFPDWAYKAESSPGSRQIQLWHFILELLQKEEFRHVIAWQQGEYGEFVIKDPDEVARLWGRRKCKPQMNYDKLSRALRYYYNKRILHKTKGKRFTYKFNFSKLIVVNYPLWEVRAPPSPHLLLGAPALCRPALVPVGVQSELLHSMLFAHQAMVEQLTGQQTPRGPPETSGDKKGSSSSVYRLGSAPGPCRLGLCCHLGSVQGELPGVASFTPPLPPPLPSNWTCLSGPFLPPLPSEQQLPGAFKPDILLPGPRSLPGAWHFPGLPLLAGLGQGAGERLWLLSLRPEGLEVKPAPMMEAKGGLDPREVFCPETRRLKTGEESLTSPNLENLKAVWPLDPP
The settings on record: protein: recombinant; tags: N-terminal GST; dsDNA, one strand shown. In short, it runs like this:
as §1

A further assay concerns the target T8, ETS2 (Homo sapiens, UniProt P15036 1-469).
T8 sequence: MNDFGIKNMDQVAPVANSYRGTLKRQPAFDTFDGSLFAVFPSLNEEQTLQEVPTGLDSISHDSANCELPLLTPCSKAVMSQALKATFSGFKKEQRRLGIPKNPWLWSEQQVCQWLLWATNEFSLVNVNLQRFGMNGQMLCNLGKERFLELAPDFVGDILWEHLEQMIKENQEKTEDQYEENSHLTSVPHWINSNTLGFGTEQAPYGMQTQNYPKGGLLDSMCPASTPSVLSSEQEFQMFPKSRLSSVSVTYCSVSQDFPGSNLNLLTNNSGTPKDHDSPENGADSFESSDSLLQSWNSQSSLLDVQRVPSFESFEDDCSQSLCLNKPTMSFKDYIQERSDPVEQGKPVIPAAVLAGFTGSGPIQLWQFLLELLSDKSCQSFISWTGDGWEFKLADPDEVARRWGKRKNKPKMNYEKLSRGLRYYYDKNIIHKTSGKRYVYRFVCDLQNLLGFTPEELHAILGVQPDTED
The settings on record: protein: recombinant; tags: N-terminal GST; dsDNA, one strand shown. In short, it runs like this:
as §1

In another assay the target is T9, SPDEF (Homo sapiens, UniProt O95238 1-335).
T9 sequence: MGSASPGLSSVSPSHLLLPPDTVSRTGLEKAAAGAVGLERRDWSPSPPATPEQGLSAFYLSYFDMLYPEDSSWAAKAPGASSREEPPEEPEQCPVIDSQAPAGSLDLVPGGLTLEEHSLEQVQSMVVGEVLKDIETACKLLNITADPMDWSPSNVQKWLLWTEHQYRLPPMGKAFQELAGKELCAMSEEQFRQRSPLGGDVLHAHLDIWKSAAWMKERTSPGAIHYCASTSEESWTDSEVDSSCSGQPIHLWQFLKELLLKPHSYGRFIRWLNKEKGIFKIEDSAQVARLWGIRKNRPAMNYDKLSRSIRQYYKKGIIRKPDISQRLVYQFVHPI
The settings on record: protein: recombinant; tags: N-terminal GST; dsDNA, one strand shown. Summed up:
as §1

In another assay the target is T10, ETV7 (Homo sapiens, UniProt Q9Y603 1-341).
T10 sequence: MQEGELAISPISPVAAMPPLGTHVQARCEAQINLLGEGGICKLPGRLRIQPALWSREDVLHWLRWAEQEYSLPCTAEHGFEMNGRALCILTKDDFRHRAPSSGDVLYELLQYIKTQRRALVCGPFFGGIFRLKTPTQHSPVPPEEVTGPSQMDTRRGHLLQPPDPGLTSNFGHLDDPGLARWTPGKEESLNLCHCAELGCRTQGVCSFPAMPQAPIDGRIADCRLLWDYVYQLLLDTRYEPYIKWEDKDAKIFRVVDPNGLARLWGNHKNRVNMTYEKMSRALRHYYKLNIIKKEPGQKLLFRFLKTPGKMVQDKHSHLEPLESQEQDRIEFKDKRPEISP
The settings on record: protein: recombinant; tags: N-terminal GST; dsDNA, one strand shown. Summed up: as §1

A further assay deals with T11, ELF5 (Homo sapiens, UniProt Q9UKW6-2 1-255).
T11 sequence: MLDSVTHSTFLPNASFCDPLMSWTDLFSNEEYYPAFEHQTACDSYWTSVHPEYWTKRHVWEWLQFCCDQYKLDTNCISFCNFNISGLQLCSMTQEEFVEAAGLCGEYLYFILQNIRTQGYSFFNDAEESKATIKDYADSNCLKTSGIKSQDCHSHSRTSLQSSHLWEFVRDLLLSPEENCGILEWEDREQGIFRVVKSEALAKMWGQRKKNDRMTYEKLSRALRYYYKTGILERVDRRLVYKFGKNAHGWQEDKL
As to conditions: protein: recombinant; tags: N-terminal GST; dsDNA, one strand shown. In short, it runs like this:
as §1

A further assay addresses T12, ETV3 (Homo sapiens, UniProt P41162-2 1-143).
T12 sequence: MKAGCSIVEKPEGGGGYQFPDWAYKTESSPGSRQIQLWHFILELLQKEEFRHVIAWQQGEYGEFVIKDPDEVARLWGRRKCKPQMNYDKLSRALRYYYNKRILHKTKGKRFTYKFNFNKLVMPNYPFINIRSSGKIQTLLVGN
The settings on record: protein: recombinant; tags: N-terminal GST; dsDNA, one strand shown. In short, it runs like this: as §1

For a further assay, the target named is ETV6 (Homo sapiens, UniProt P41212 1-452). The settings on record: protein: recombinant; tags: N-terminal GST; dsDNA, one strand shown. In short, it runs like this: as §1
Sequence of ETV6 (P41212 whole entry): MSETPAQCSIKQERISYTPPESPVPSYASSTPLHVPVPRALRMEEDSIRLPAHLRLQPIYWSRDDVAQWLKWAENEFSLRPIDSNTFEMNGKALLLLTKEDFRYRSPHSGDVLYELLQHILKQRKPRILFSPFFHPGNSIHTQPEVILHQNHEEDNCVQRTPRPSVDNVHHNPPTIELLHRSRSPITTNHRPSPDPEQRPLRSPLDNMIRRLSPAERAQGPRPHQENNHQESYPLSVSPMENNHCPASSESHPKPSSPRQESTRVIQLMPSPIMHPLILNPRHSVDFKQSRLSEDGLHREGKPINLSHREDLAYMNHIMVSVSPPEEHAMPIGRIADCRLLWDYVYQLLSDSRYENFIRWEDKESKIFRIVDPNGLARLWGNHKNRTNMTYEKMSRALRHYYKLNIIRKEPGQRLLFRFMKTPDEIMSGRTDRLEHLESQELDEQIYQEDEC

Sequence of HSF1 (Q00613 whole entry): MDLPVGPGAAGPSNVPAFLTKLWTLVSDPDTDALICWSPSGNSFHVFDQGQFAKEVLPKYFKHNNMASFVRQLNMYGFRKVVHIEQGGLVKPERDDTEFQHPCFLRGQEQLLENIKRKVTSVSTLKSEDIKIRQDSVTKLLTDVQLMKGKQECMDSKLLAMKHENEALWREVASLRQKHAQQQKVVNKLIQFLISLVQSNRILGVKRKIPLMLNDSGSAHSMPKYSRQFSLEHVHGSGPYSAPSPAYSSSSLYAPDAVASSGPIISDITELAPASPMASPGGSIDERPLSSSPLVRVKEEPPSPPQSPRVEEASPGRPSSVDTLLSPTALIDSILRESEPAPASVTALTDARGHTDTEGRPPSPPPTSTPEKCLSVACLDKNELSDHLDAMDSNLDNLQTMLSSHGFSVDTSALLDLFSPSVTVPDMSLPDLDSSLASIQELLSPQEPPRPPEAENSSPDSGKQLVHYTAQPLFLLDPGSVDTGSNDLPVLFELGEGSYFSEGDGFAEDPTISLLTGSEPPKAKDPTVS
Sequence of ETV5 (P41161 whole entry): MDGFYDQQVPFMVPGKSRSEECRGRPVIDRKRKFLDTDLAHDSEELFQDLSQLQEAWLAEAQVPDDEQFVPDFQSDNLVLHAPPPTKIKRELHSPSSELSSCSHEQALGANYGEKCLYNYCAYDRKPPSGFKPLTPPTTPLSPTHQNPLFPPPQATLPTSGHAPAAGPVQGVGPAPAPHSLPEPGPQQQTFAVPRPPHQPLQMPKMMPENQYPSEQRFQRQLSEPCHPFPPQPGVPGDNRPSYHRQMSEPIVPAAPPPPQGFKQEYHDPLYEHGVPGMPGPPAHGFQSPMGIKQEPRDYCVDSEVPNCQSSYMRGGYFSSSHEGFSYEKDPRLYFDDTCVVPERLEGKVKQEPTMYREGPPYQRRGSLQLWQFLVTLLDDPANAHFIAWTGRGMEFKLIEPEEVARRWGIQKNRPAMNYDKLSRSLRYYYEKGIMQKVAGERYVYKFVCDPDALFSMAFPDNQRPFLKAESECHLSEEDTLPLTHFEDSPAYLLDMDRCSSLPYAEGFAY
Sequence of ETV1 (P50549 whole entry): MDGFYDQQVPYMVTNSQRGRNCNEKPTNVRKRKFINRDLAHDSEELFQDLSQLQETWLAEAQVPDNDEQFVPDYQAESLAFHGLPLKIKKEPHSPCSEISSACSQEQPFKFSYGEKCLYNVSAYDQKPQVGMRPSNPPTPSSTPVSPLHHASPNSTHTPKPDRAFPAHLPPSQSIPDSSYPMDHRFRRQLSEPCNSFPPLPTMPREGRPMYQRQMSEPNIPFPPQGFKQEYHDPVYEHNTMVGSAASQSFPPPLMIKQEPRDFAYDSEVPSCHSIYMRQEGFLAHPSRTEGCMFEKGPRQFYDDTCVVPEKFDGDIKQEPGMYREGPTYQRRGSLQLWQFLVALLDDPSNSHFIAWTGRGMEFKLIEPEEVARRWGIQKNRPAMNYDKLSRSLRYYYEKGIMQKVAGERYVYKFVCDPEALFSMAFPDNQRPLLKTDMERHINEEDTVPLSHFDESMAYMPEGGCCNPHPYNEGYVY
Sequence of CRX (O43186 whole entry): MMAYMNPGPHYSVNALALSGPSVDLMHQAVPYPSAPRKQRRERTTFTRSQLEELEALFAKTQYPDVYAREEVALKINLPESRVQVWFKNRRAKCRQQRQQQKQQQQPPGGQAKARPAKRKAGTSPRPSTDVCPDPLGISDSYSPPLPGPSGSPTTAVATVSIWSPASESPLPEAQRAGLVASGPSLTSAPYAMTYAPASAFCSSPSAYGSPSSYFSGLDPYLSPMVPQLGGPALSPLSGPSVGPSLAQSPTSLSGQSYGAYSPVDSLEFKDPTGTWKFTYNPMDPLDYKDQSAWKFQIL

On to TCCTAG, for which the binding signal is 1.19 fold enrichment (6-mer frequency, TF over GST control) in the assay with FEV; 1.33 fold enrichment (6-mer frequency, TF over GST control) with ETV5; 1.45 fold enrichment (6-mer frequency, TF over GST control) with HSF1; 1.2 fold enrichment (6-mer frequency, TF over GST control) with SPIC; 1.29 fold enrichment (6-mer frequency, TF over GST control) with ELF4; 1.24 fold enrichment (6-mer frequency, TF over GST control) with ELK4. For the same sequence, the binding signal in the assay with ETV2 is 1.23 fold enrichment (6-mer frequency, TF over GST control); in the assay with ELF3, 1.2 fold enrichment (6-mer frequency, TF over GST control); with CRX, 1.29 fold enrichment (6-mer frequency, TF over GST control); with ETV1 it was 1.41 fold enrichment (6-mer frequency, TF over GST control); with ERF, 1.26 fold enrichment (6-mer frequency, TF over GST control); with ETV3L, 1.08 fold enrichment (6-mer frequency, TF over GST control). Further, the binding signal in the assay with ETS2 is 1.26 fold enrichment (6-mer frequency, TF over GST control); with SPDEF, 1.4 fold enrichment (6-mer frequency, TF over GST control); with ETV7, 1.25 fold enrichment (6-mer frequency, TF over GST control); with ELF5, 1.41 fold enrichment (6-mer frequency, TF over GST control); in the assay with ETV3 it was 1.32 fold enrichment (6-mer frequency, TF over GST control); with ETV6 it was 1.26 fold enrichment (6-mer frequency, TF over GST control).
